Results on six molecules are retold here after PubChem BioAssay (NCATS).

Results filed as inconclusive are left out. Activity calls are given as the source filed them. The call rests on the fitted dose curve; in most records, active means well fitted activation curve with a large enough effect in the signal ratio, with a control signal flat (not every such curve was filed as active); inconclusive means small, poorly fitted or top-dose-only effect, or effect the other way, or a change in a side signal; inactive means flat fitted curve, though single readings scatter; the % refers to the signal ratio.

A short description of the experiment: qHTS Assay for Identification of Small Molecule Agonists for Hypoxia Response Element Signaling Pathway (AID 914). Further: % of control where 0% means no effect. The note with it: ME-180 (cervical carcinoma) HRE-bla reporter, beta-lactamase ratio, CoCl2, 17 h; stronger effect = higher value. The gist of the method: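 A beta-lactamase reporter under hypoxia response element control in ME-180 cells served as the system. Compound titrations plus EC50 CoCl2 ran 17 h at 37 degrees Celsius; AC50 values were fitted from %Activity.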
On the technique in general: qHTS replaces the single test concentration by a dilution series.
In the case of `COC(=O)[C@H](Cc1ccccc1)NC(=O)[C@@H](C)CO`, the activation was 5.86% (inactive).

Turning to `CCOC(=O)CCN1C(=O)[C@H]2[C@@H]3[C@H](O)[C@H](O)CC(=O)[C@H]3CC[C@H]2C1=O`, the activation is 2.87% (inactive).

`Cc1ccc(S(=O)(=O)N[C@H]2COC(=O)C/C=C\[C@@H](C)[C@H](NS(=O)(=O)c3ccc(C)cc3)COC(=O)[C@H](C)NC(=O)C/C=C\[C@H]2C)cc1`: the activation was 3.42% (inactive).

Take `COC(=O)C/C=C\[C@@H](C)[C@@H](/C=N\O[C@@H](C)CN1CCCc2nc(C)c(C)cc21)NS(=O)(=O)c1ccc(C)cc1`: the activation was 4.52% (inactive).

`C[C@H]1COC(=O)[C@H]2CCCN2C(=O)[C@@H](C)COC(=O)[C@H](Cc2ccccc2)NC1=O`: the activation was -0.107% (inactive).

As to `C[C@@H]1/C=C\CC(=O)OC[C@H](C)C(=O)N[C@@H](C)C(=O)OC1`, the activation was 0.738% (inactive).
